# NR2F2 inh = NR2F2 (human) inhibition, primary screen; P24468; HEK293T NGFI-A luciferase reporter, luminescence; inhibition, % at 8.6 µM; actives 0.7% (n = 370,000); AID 686940;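 active = inhibition above a per-plate cutoff, mean inhibition of test wells between control levels plus 3 SD, cut at about 38% in these data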;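 note: cells cotransfected with COUP-TFII expression vector driving the NGFI-A reporter; 0% = median of COUP-TF2 test wells and 100% = reporter-only cells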
# NCOA2 inhibitor = human SRC2 (NCOA2) inhibition | actives 0.17% (n = 370,000) | inhibition, % at 9 µM | Q15596 | HEK293 GAL4-SRC2 luciferase reporter, luminescence | AID 651957;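 active = inhibition above the mean inhibition of all tested compounds plus 3 SD, set per campaign, cut at about 52% in these data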;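 note: 0% = DMSO treated cells and 100% = cells given Gossypol at 36 µM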
# LRH-1 inv ag = NR5A2 inverse agonism in reporter assay; O00482; inhibition, % at 3.6 µM; actives 0.13% (n = 360,000); HEK293T StAR-luciferase reporter, LRH-1 transfected, 24 h;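 active = inhibition above the mean inhibition of all tested compounds plus 3 SD, cut at about 73% in these data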;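 note: 0% = DMSO wells and 100% = reporter-only cells lacking LRH-1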
# NCOA1 inh = human NCOA1 inhibition. Q15788. HEK293 GAL4-SRC1 luciferase reporter, luminescence. inhibition, % at 3.6 µM. actives 0.12% (n = 360,000). AID 588354;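 active = inhibition above the campaign mean plus 3 SD, with each screening campaign given its own cutoff, cut at about 60% in these data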;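 note: 0% = DMSO treated cells and 100% = gossypol at 36 µM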
# NCOA3 inh = inhibitors of human steroid receptor coactivator 3 (SRC3). Q9Y6Q9. HEK293 GAL4-SRC3 luciferase reporter, luminescence. inhibition, % at 3.6 µM. actives 0.17% (n = 360,000);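 active = inhibition above a per-campaign cutoff, the mean of all compounds plus 3 SD, cut at about 60% in these data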;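 note: 0% = DMSO-treated cells and 100% = gossypol-treated cells at 36 µM; higher means less SRC3-driven luciferase light from the GAL4 reporter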
# Gli-Sufu antag = blocks Gli-Sufu signaling in a luciferase reporter. actives 0.74% (n = 340,000). AID 588413. inhibition, % at 5 µM. Sufu-KO-LIGHT fibroblasts, Gli luciferase reporter luminescence;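 active = inhibition above about 55%, limit read from the data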;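 note: 0% = DMSO-treated cells and 100% = wells with medium but no cells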
# VP16 Luc counter = VP16 inhibition counter-screen for COUP-TFII. shares compounds with NR2F2 inh. HEK293 Gal4-VP16 luciferase reporter, luminescence. inhibition, % at 8.5 µM. actives 25% (n = 2,500); in the data active = inhibition above about 13%
# NR2F2 inh conf = confirmation of human COUP-TFII (NR2F2) inhibitors; actives 45% (n = 2,500); HEK293 NGFI-A luciferase reporter, luminescence; shares compounds with NR2F2 inh; inhibition, % at 8.5 µM;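 active = mean inhibition over three repeats above a set limit taken from the earlier primary screen, cut at about 38% in these data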;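 note: 100% = cells given the luciferase reporter alone without the COUP-TF2 vector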
# Numbers without * were called inactive; . = no result shown. This is a sample that favours compounds with a hit; in the whole collection about 1.3% have one here.
SMILES,NR2F2 inh,NCOA2 inhibitor,LRH-1 inv ag,NCOA1 inh,NCOA3 inh,Gli-Sufu antag,VP16 Luc counter,NR2F2 inh conf
COc1ccc(-n2c(-c3ccccc3)cc3c2CCCC3=O)cc1,.,.,5,-20,2,1,.,.
C[C@@H]1[C@@H](c2ccccc2)c2cc3ccccc3nc2C(=O)C[C@@H]1C(=O)N1CCCC1,9,-2,.,.,.,.,.,.
CN(Cc1ccccc1)C(=O)c1ccc(NC(=O)Cc2ccc(NC(=O)C3CCCN(C(=O)CCc4ccccc4)C3)cc2)cc1 (centres undefined),75*,8,42,25,23,29,8,70*
COC(=O)c1c(C)n(-c2ccc(OC)cc2)c2ccc(O)cc12,39*,47,-1,21,39,-10,-7,8
CC(C)c1ccc(NC2CCCN(C(=O)c3n[nH]c4c3CCC4)C2)cc1 (centres undefined),38*,14,28,1,-11,3,-5,24
CC1CCCC(C)N1CCCNC(=O)CCn1c(=O)c2cccn2c2cccnc21 (centres undefined),0,-23,17,-17,22,6,.,.
CCCCN1C[C@@H](COCc2ccccc2)Oc2cccc(F)c2S1(=O)=O,15,6,.,.,.,.,.,.
CCOC(=O)c1c(C2COc3ccccc3O2)csc1NC(=O)c1ccccc1 (centres undefined),-27,-8,7,14,12,9,.,.
N#CC1=C(N)N2C(=C(C#N)C1c1cccc(Br)c1)Nc1ccccc12 (centres undefined),-5,10,5,9,12,47,.,.
c1ccc(C[n+]2cccc3c4ccccc4ccc32)cc1,53*,19,61,19,33,-6,3,45*
CCOC(=O)c1ccc(NC(=O)CSc2nnc(-c3cc(-c4ccccc4)n[nH]3)n2N)cc1,-15,-14,.,.,.,.,.,.
CC(CC(=O)Nc1ccc(Cl)c(S(=O)(=O)N2CCOCC2)c1)c1ccccc1 (centres undefined),63*,29,22,29,18,46,4,51*
CC[n+]1cccc(-c2nc3ccccc3s2)c1,24,45,16,21,24,-2,.,.
C[N+](C)(C)CCC(=O)N1C/C(=C/c2ccccc2)C(=O)/C(=C\c2ccccc2)C1,72*,6,-8,-15,16,-29,22*,29
CCN(CC)c1ccc2nc3ccc(N)cc3[n+](-c3ccccc3)c2c1,77*,25,87*,52,67*,93*,21*,73*
O=C(NCCCc1ccccc1)C1CCN(c2nc(-c3ccc(Br)cc3)cs2)CC1,37*,.,.,.,.,.,-1,1
O=C(c1cc2ccccc2o1)N1CCN(C/C=C/c2ccccc2)CC1,38*,-8,6,-6,14,6,-3,3
CCCCCn1nnnc1C1(C)CCSCC(=O)N1Cc1ccco1 (centres undefined),-5,11,.,.,.,.,.,.
COc1ccc(OC)c(NC(=O)CN(c2ccc(C)cc2)S(=O)(=O)c2c(C)n[nH]c2C)c1,-13,-11,1,18,5,-6,.,.
O=C(Nc1cccc(O)c1)c1cc(-c2ccc3c(c2)OCO3)on1,43*,19,-51,-21,-18,-152,-2,16
CN(C)CCCNS(=O)(=O)c1ccc(NC2CCCCCC2)c([N+](=O)[O-])c1,53*,14,25,9,12,36,5,39*
CC(=O)N[C@@H](C)CCc1ccc(Oc2ccc(OC(C)C)nc2)cc1,39*,.,.,.,.,.,-32,1
COc1cc(SC)ccc1C(=O)Nc1nc2ccccc2[nH]1,100*,95*,93*,93*,92*,93*,96*,108*
O=C(Nc1cccc(Br)c1)c1ccc(CN2CCc3ccccc3C2)cc1,53*,22,30,10,0,-7,-24,32
COc1ccc(CCc2nnc(CCC(=O)N(C)Cc3ccnc4ccccc34)o2)cc1,40*,10,25,5,19,3,-28,17
SMILES,NR2F2 inh,NCOA2 inhibitor,LRH-1 inv ag,NCOA1 inh,NCOA3 inh,Gli-Sufu antag,VP16 Luc counter,NR2F2 inh conf
CC(C)CNC(=O)OCc1cn(Cc2cccc(Cl)c2)nn1,-20,-2,.,.,.,.,.,.
CC(=O)OCCCN1CCC2(CCC(c3ccccc3)CC2)C1=O (centres undefined),-3,2,.,.,.,.,.,.
CC(C)(C)c1ccc(OCCC(=O)Nc2cccc(S(=O)(=O)NC3=NCCCCC3)c2)cc1,40*,8,20,8,10,-2,-2,11
COc1ccccc1C(=O)Nc1nc2ccccc2[nH]1,98*,94*,84*,84*,80*,75*,87*,100*
CC1(C(=O)Nc2ccccc2)CCN1C(=O)Cc1ccc(-c2ccccc2)cc1 (centres undefined),29,21,26,3,2,.,.,.
O=C(Nc1ccccc1O)c1ccc(NS(=O)(=O)c2cccc3cccnc23)cc1,40*,-213,-8,-29,-20,33,-43,38*
Clc1ccc(CSc2nnc(-c3ccc4c(c3)OCO4)o2)cc1,0,-2,3,-8,-18,0,.,.
Cc1cc(C(=O)CSc2nc3ccccc3[nH]2)c(C)n1CC1CCCO1 (centres undefined),80*,63*,46,48,73*,43,34*,88*
Cc1ccc(S(=O)(=O)N2C(N)=C(C(=O)NCc3ccc(Br)cc3)C(c3ccc(Cl)cc3)C2C(=O)c2ccccc2)cc1 (centres undefined),3,.,.,.,.,.,.,.
CC(C)(C)c1ccc(Oc2ccc(NC(=O)c3ccco3)cn2)cc1,43*,41,-7,-2,32,16,29*,59*
Clc1ccc(CSc2nnc(-c3cccs3)o2)cc1Cl,8,-21,.,.,.,.,.,.
C=CCN1C(=O)[C@@H](CC(=O)NCc2ccc(OC)c(OC)c2)[C@]2(C(=O)OCC)CCCCC/C=C/12,-1,1,.,.,.,.,.,.
N#Cc1nc(N2CCCC2)nc(N2CCCC2)n1,47*,15,19,2,17,6,-6,34
O=C(C1CC1)N1CCC(c2nc(-c3ccc(S(=O)(=O)NCC4CCCO4)cc3)no2)CC1 (centres undefined),45*,30,16,-3,32,20,-4,20
Cc1nnc(SCC(=O)N2CCCC2)n1-c1ccc(F)cc1,7,-2,-8,-15,15,0,.,.
COc1ccc(CNCC#Cc2ccc(C)cc2)c(OC)c1,-12,1,.,.,.,.,.,.
CCOC(=O)C(C)Oc1cccc2c(=O)n(CC(=O)NCCc3ccccc3)ccc12 (centres undefined),25,5,-15,10,17,2,.,.
CN(C)c1ccc(CC(=O)N2CCCC(c3cc(C(=O)Nc4ccc(C(C)(C)C)cc4)no3)C2)cc1 (centres undefined),64*,12,16,-6,-7,.,14*,61*
CC(=O)c1nnn(-c2nc(N)nc(N(c3ccccc3)c3ccccc3)n2)c1C,-3,14,13,2,19,16,.,.

# Source: PubChem BioAssay
